# Hit rate of the full screen: of about 53,000 sequences, about 3,700 (7%) were called active.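 How the source made its calls: active means gene knockdowns whose robust z-score for IL-1 alpha signal is at least 2 or at most -2, so actives lie on both sides; inactive means the rest.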 Shown is part of a subset that was picked to be rich in actives.
# Assay: Components of the Cytosolic LPS Sensing Pathway: Gene Identification via Genome-wide siRNA Screen;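 further: robust z of the log signal after scaling to non-targeting control siRNA wells of the plate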
# Settings: RAW264.7 macrophages, IL-1a HTRF, actives lie on both sides, screened at 100 nM (by protocol), cells primed 5 h with Pam3CSK4 first
# Summary of the method: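 Read-out: IL-1a HTRF on supernatant, divided by plate negative-control median ×100, log-transformed and converted to robust z-score. Cells were RAW264.7 given 100 nM siRNA, Pam3CSK4-primed 5 hours, then LipidA-transfected 24 hour.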
row,Sequence,z-score
1,GGCAUUGACGAGGAUGACCTT against Supt3,2.74 (active)
2,GGAUGAAUGCAGCUUCCAUTT against Myh14,2.35 (active)
3,GGAAAGUGUUGUCAAAAGATT against Olfr125,-0.386 (inactive)
4,GGGACUGGCAGAUCUUAUCTT against Gtpbp3,0.817 (inactive)
5,GGAUGAAGAACCACUCAAATT against Ankzf1,-1.06 (inactive)
6,GGACGGGAUUGAGCCUAUGTT against Eif4e,1.65 (inactive)
7,GGAUCUUCCAAGUUGUCUGTT against Srm,2.42 (active)
8,GGUUGACAACACAUCUGCUTT against Ugt2b34,-0.766 (inactive)
9,GGCCUGCUUUGUUCUGAAUTT against Olfr846,-2.53 (active)
10,GGUCAUCUUACAGUUUAAATT against Smap2,0.593 (inactive)
11,GGCCCACAAGGCUGUUUUGTT against Zfp131,0.459 (inactive)
12,GGCACAUUAGUAGAACACATT against Sorcs2,-0.243 (inactive)
13,GGCUUUCGGUUAUGACCAATT against Alas2,-0.385 (inactive)
14,GGUCGAAAUGAUCUCCAACTT against Poli,-0.687 (inactive)
15,GGUAAGAAAACUGACCUUATT against Abra,-0.787 (inactive)
16,AUCUGUUCCGGAGGAAUUUTT against 1700029I15Rik,3.85 (active)
17,GGAGACUGUGAUUGAGAUGTT against Rnf181,-0.401 (inactive)
18,GUUUUUCAUACAGUAGUAGTT against Vmn1r27,0.42 (inactive)
19,GCUUCAAUAACUGCGCAAGTT against Zkscan2,0.547 (inactive)
20,GGAUCCUCACCAAGAUUACTT against Mrps22,0.391 (inactive)
21,GGAAUAGUGGCUUCUUUUATT against Rsph3a,-0.00182 (inactive)
22,CCUGCCAUAGUUAGUUUUUTT against Khdc1a,7.91 (active)
23,GGAAAUUUUUCGCAUGACCTT against Ddx39b,-2.13 (active)

row,Sequence,z-score
1,GAAGAAGGAAAAAAACCCATT against Sec61b,-1.19 (inactive)
2,GGCACACACUGAUUUUUUUTT against Cops2,0.0987 (inactive)
3,CCACAUGAGUGGACCUACGTT against Arid3c,-1.33 (inactive)
4,GGAAGCACUUCUGCUUUCUTT against Azin2,-0.0234 (inactive)
5,GCUGGUGAGUCACUGAUGATT against Med22,1.32 (inactive)
6,CCAAACUUUUGUGGAACAGTT against Galnt9,0.0294 (inactive)
7,CCGUUUUGAACCAUAAAAATT against Zfp7,-0.873 (inactive)
8,GCAGCAGUUGGCUAAAACATT against Bbof1,-1.14 (inactive)
9,GCAUACCAUCUUAUUUUGGTT against Sptlc1,0.159 (inactive)
10,GGGACAAAAGCAAUCAAACTT against H2-M11,2.06 (active)
11,GGUCAUGACAGGAUACCCATT against Fam163b,-1.99 (inactive)
12,GGAGAAAAGAGGCUUCCAGTT against Lad1,0.754 (inactive)
13,CCACAAAGGAAUUCAUGAGTT against Dhx16,-1.41 (inactive)
14,GGAAAACAAGAGAAGGCGCTT against Pom121,0.361 (inactive)
15,GGAAAUGUGGUAAUUCCGATT against Cd44,0.256 (inactive)
16,GGCUCUGGCAGAAAUGGAUTT against Pex26,-0.0204 (inactive)
17,GGAACAGCCUAUGUGGUCUTT against Sf3b6,-2.17 (active)
18,GGCAAGAUCCACAAUGAUGTT against Lgals2,-0.996 (inactive)
19,GGAGCUGGAGACUAAAGCUTT against Slc29a2,-0.478 (inactive)
20,GGGCUGUGAUAUGCAACUCTT against Teddm2,-0.988 (inactive)
21,CCCUCUUGAAAUUAGUGUGTT against Dusp14,0.405 (inactive)
22,CCUGAAAGUCGUUUAUCGCTT against Il7r,2.74 (active)
23,CCCUUGAUUAAGUGGAUUATT against Tgfa,1.19 (inactive)

row,Sequence,z-score
1,GCGAUGAUGUGCUUAUGUCTT against Zfp341,0.735 (inactive)
2,GGAACAAUUGAUAAGACGATT against Guf1,0.237 (inactive)
3,GAAAAACUGCUGUUUUGGATT against Ly6g6d,1.87 (inactive)
4,GGAUGCUGACAACAUAUACTT against Plk3,-0.726 (inactive)
5,CCACGAUAUUCCAGGUCUGTT against AF067063,-1.54 (inactive)
6,GCCAGUCAUUAUAGUUAACTT against Slc47a1,1.57 (inactive)
7,GGCAUUAAAGACCUGUUAATT against Kpnb1,-0.887 (inactive)
8,GGCAUCUCCCACAUUAGAGTT against Sell,0.949 (inactive)
9,CCGGUCAAAAUUGAAAAGGTT against Bves,0.666 (inactive)
10,GGAGCUGCUGUUAAUUCCATT against Col5a3,1.3 (inactive)
11,GGACAAGACCAUCUUCGAUTT against Sectm1a,0.21 (inactive)
12,GGAGUUGUGAAUUUCUCGUTT against Sri,-0.198 (inactive)
13,GGAGAAGAACUAAAACUUATT against Bbs7,0.846 (inactive)
14,CCUUUAUGGGACACUAUUUTT against Alb,0.588 (inactive)
15,GGUAUUCUUGGAAGGAGGGTT against Prss22,0.153 (inactive)
16,GGUCAAUUCCCAUACCCUGTT against Tfr2,-1.23 (inactive)
17,GGAUGAAGAAGAUGAAGAUTT against Prepl,-2.62 (active)
18,CCAAAUUCCUAUCAAGUUUTT against Ints2,1.98 (inactive)
19,GGAUUUGAAAUAGGAAUAGTT against Sh3yl1,0.689 (inactive)
20,GGACAUGACUCUAAAAAAATT against Slc44a3,4.43 (active)
21,GGCACUUAAGUUUCAUAAGTT against Qars,0.466 (inactive)
22,GGUCCUAAAAUUUCCUCUUTT against Prdx3,0.854 (inactive)

# From PubChem BioAssay AID1508600 (Functional Genomics Laboratory (NCATS/FGL), 2020)
